Screening results deposited in PubChem BioAssay by National Center for Advancing Translational Sciences (NCATS).
Most compounds without a hit are left out; they make up all but 1.3% or so of the library.
gsp agonist = qHTS for Agonist of gsp, the Etiologic Mutation Responsible for Fibrous Dysplasia/McCune-Albright Syndrome: qHTS; AID 624287, 2012; gsp mutant cells, cAMP HTRF, 30 min; 0.13% of 340,000 active; Potency, µM (titrated, usually from 76.9 µM), most hits filed as activators; active = well fitted activation curve with a large enough effect; inconclusive = small, poorly fitted or top-dose-only effect, or another doubt; inactive = no such curve, though single readings can be large or run the other way; cell line not stated here;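 note: phosphodiesterase inhibitor Ro 20-1724 added with compounds to block cAMP breakdown; nearly all actives have a fitted effect of over 60% in size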
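Cells in DMEM/10% FBS with G418 were pretreated with compounds in DMSO plus […] (300 uM stock) for 30 min at 37C. cAMP was measured by HTRF (cAMP-d2 plus anti-cAMP antibody-K) after 30 min at room temperature.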
gsp antagonist = qHTS for Antagonists of gsp, the Etiologic Mutation Responsible for Fibrous Dysplasia/McCune-Albright Syndrome: qHTS | 0.4% of 340,000 active | Potency, µM (titrated, usually from 76.9 µM), most hits filed as inhibitors | gsp-mutant cells, cAMP HTRF, 30 min; calls by dose curve; cell line not stated here;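 note: intracellular cAMP measured with PDE inhibitor Ro 20-1724 present during compound exposure; nearly all actives have a fitted effect of over 65% in size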
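HTRF cAMP measurement after 30 min RT detection following 30 min, 37C compound treatment alongside […] (added as 300 uM solution) in G418-selected cells seeded at 2000/well and grown 16–24 h.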
RXFP1 antag = qHTS Assay for Antagonists of the Relaxin Receptor RXFP1. HEK293-RXFP1, relaxin-stimulated cAMP HTRF, 30 min; active compounds read low. activity change, negative = inhibition, % at 57.5 µM. Relaxin receptor 1 (Homo sapiens), Q9HBX9. 0.59% of 350,000 active;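 active = activity change of -60% or lower, but not beyond a set lower limit; inconclusive = change between -60% and -40%, or beyond the set limit; inactive = change above -40%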
Target sequence (Q9HBX9 whole entry, looked up): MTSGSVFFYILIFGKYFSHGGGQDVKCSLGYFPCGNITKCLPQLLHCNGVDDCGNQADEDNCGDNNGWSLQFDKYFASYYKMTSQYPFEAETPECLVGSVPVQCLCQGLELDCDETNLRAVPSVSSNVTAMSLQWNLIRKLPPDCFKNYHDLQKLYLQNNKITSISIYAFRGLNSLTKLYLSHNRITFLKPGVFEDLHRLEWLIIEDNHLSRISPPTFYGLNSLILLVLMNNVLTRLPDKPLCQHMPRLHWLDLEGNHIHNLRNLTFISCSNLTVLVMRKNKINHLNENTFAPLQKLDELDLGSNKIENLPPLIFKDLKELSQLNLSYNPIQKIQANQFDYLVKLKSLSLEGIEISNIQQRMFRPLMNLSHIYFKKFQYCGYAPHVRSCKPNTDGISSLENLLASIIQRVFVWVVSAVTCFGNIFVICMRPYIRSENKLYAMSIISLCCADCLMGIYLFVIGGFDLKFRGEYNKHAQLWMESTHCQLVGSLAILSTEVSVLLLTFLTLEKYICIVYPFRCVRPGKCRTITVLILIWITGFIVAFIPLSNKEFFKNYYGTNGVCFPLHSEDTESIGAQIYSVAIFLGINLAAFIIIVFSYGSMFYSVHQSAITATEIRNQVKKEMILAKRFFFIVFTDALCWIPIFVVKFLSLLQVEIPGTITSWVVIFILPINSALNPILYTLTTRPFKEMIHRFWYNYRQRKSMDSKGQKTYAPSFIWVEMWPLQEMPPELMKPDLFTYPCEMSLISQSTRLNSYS
RXFP1 agonist = qHTS Assay for Agonists of the Relaxin Receptor RXFP1; Relaxin receptor 1 (Homo sapiens), Q9HBX9; Potency, µM (series often up to 57.5 µM), most hits filed as activators; AID 2676, 2010; 0.3% of 370,000 active; HEK293T-RXFP1 cAMP TR-FRET, 30 min; response scale: percent of porcine relaxin response, buffer zero; active = well fitted activation curve with a large enough effect; inconclusive = small, poorly fitted or top-dose-only effect; note: nearly all actives have a fitted effect of over 60% in size
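HEK293 cells stably expressing RXFP1, treated 30 min at 37C with compounds plus PDE4 inhibitor Ro 20174; cAMP measured by HTRF TR-FRET. Normalized to buffer and 29 nM porcine relaxin; EC50 by Hill fit.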
Akt phos inh = HTS Assay for Inhibitors of Akt Phophorylation: Primary Screen; Neuro2A IGF-stimulated pAkt S473 HTRF, 20 min; active compounds read low; activity change, % for hits at 50 µM; 0.32% of 360,000 active; in the data active = activity change below about -80%; inconclusive = mostly about -51% to -80%
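Single-point screen (50 µM final compound) in Neuro2A cells stimulated 20 min with 6 nM IGF at 37 deg C. After lysis, Ser473-phosphorylated Akt read by HTRF (ex 330 nm, em 615/665 nm) as the 665/615 ratio.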
Large screens that a line does not name were inactive; ! = not active in a repeat.

CN1CCN(C(=O)C2=C[C@@H](c3ccc(C(F)(F)F)cc3)C[C@@H](OCCCCO)O2)CC1	none (no result: gsp agonist, RXFP1 antag)
O=C(CN1CCCCCC1)Nc1ccc(Oc2ccccc2)cc1	RXFP1 antag -64
CCOc1ccc(S(=O)(=O)N(C(=O)c2ccco2)c2cc3sc(=O)oc3c3ccccc23)cc1	RXFP1 antag -68
CCOC(=O)C1CCN(S(=O)(=O)c2ccc(Cl)cc2OC)CC1	none
CCOC(=O)NC(=O)/C(C#N)=N/Nc1ccc(F)cc1	gsp antagonist 25µM
CCOc1ccccc1CN1CCc2nc(N3CCN(c4ccccc4F)CC3)ncc2C1	RXFP1 antag -60 (no result: gsp agonist, gsp antagonist, Akt phos inh)
COc1ccc(N(C)C(=S)Oc2ccc(C(=O)Nc3ccccc3)cc2)cc1	none (no result: gsp agonist, gsp antagonist, RXFP1 antag, Akt phos inh)
CCCn1c(/C=C/c2ccccc2)nc2ccccc21	gsp antagonist inconclusive, RXFP1 antag -86.1!
O[C@@H](COc1cccc2ncccc12)CN1CCN(C2c3ccccc3[C@@H]3[C@H](c4ccccc42)C3(F)F)CC1 (stereo not given in full)	none (no result: gsp agonist, gsp antagonist, RXFP1 agonist, Akt phos inh)
CC(C)(C)c1ccc(S(=O)(=O)c2cnc(SCC(=O)Nc3ccc4c(c3)OCCO4)[nH]c2=O)cc1	none (no result: gsp agonist, gsp antagonist, Akt phos inh)
Cc1ccc(NC(=O)Cn2c(=O)n(CCc3ccccc3)c(=O)c3c4c(sc32)CCCC4)c(C)c1	none (no result: gsp agonist, gsp antagonist, RXFP1 antag, Akt phos inh)
Cc1noc(C)c1CSc1nnc(C)c(=O)[nH]1	Akt phos inh -108%
Cc1ccc2nc(-c3cccc(NC(=O)c4cccc5c(Cl)cccc45)c3)oc2c1	none (no result: gsp agonist, gsp antagonist, Akt phos inh)
O=C(CCCn1c(=S)[nH]c2ccccc2c1=O)NC1CCCCC1	RXFP1 antag -111.3 (no result: Akt phos inh)
CCCC(=O)NNc1c2ccccc2nc2ccccc12	none
Cc1ccc(N=C2NC(=O)/C(=C/c3cccs3)S2)cc1C	gsp agonist inconclusive, RXFP1 antag -77
O=C(NC(=S)Nn1cnc2c(cnn2-c2ccccc2)c1=O)c1ccc(Oc2ccccc2)cc1	none (no result: RXFP1 antag)
S=c1nc[nH]c2c1[nH]c1ccccc12	gsp agonist 13µM, RXFP1 agonist 7.1µM
COc1ccc(C2NC(=O)N(C)C3=C2C(=O)N(c2cccc(C(=O)O)c2)C3)cc1 (stereo not given)	none (no result: gsp agonist, gsp antagonist, RXFP1 antag, Akt phos inh)
O=C(O)c1ccc(S(=O)(=O)N[C@H](Cc2ccc(O)cc2)C(=O)O)cc1	none (no result: gsp agonist, gsp antagonist, RXFP1 antag, Akt phos inh)
COCCCn1c(=O)c2sccc2n2c(CCCC(=O)NCc3ccccc3OC)nnc12	gsp agonist inconclusive
O=C(NNc1nc(=O)c2cccnc2s1)c1ccccc1O	RXFP1 agonist 16µM
COc1ccc(C(=O)/C(=C\c2ccco2)N2C=CC=CC2=C(C#N)C#N)cc1	RXFP1 antag -74.9
Brc1ccc(-c2ccc(CNCCSc3nnnn3-c3ccccc3)o2)cc1	RXFP1 agonist 14µM (no result: gsp agonist, gsp antagonist, Akt phos inh)
CN(N=O)C(=O)N[C@@H]1[C@@H](O)[C@H](O)[C@@H](CO)O[C@@H]1O	none (no result: gsp agonist, gsp antagonist, RXFP1 agonist, Akt phos inh)
O=C(N/N=C/C(Br)=C/c1ccccc1)c1cc(-c2ccco2)[nH]n1	RXFP1 antag -80.6
Cn1c(=O)oc2cc(S(=O)(=O)NC(Cc3ccccc3)C(=O)Nc3ccc(F)cc3)ccc21 (stereo not given)	none (no result: gsp agonist, gsp antagonist, RXFP1 antag, Akt phos inh)
COc1ccc(OC)c(NC(=O)c2nc(S(=O)(=O)Cc3ccccc3)ncc2Cl)c1	none
O=C(c1ccccc1)c1c[nH]c(C(=O)NCc2cccnc2)c1	gsp antagonist inconclusive, Akt phos inh -100%
CCn1c(COc2ccc(C)cc2)nnc1SCC(=O)Nc1ccc2c(c1)OCCO2	Akt phos inh -108%
COc1ccc(N(CC(=O)N/N=C/c2ccc(OC)cc2OC)S(=O)(=O)c2ccccc2)cc1	gsp antagonist 32µM
CCn1c(C(=O)NCc2ccccc2Br)cc2oc3ccccc3c21	none (no result: gsp agonist, gsp antagonist, Akt phos inh)
Cc1n[nH]c(C)c1S(=O)(=O)N1CCCC(C(=O)N2CCN(c3ccc(Cl)cc3)CC2)C1 (stereo not given)	gsp antagonist 35.5µM
Cc1ccc(NC(=O)Cn2cc(C(=O)C3CC3)c3ccccc32)cc1	RXFP1 agonist 10µM!
CCN(CC)CCCN(C(=O)c1ccco1)c1nc(-c2ccc(C)cc2)cs1	none
Cc1cccc(-c2nc3c4ccccc4nc(N4CCN(c5cccc(Cl)c5)CC4)n3n2)c1	none (no result: gsp agonist, gsp antagonist, Akt phos inh)
COc1ccc(N(C(=O)c2ccccc2)S(=O)(=O)c2ccc3c(c2)n(C)c(=O)n3C)cc1	none (no result: gsp agonist, gsp antagonist, Akt phos inh)
O=C(CN(Cc1ccco1)C(=O)CNS(=O)(=O)c1ccc(F)cc1)NCc1ccccc1	none
CCOC(=O)CNC(=O)c1cc2c(=O)n(CC)c3ccccc3c2s1	none (no result: gsp agonist, gsp antagonist, RXFP1 antag, Akt phos inh)
CN(Cc1ccccc1)C(=O)CN1CCN(C(c2ccccc2)c2ccccc2)CC1	RXFP1 antag -81
COc1ccc(S(=O)(=O)N2CCC(C(=O)N[C@@H](C)C(=O)NC3CC3)CC2)cc1	gsp agonist inconclusive
O=C1/C(=C2\C(=O)N(Cc3ccc(F)cc3)c3ccccc32)SC(=S)N1CCS(=O)(=O)O	RXFP1 antag -72
CC(C(=O)NCc1ccccc1)n1cc([N+](=O)[O-])cn1 (stereo not given)	gsp agonist 1.6µM
O=C1CCCC/C1=C/Nc1ccc(S(=O)(=O)Nc2ncccn2)cc1	Akt phos inh -120%
CC1CCN(C(=O)c2cc3c(ccc4ccccc43)o2)CC1	RXFP1 antag -60.2
COc1ccc(N2CCN(S(=O)(=O)CCNC(=O)c3ccc(OC(C)C)cc3)CC2)cc1	none (no result: gsp agonist, gsp antagonist, Akt phos inh)
OC(CN1C2=NCCCN2c2ccccc21)c1ccc2c(c1)OCO2 (stereo not given)	Akt phos inh -100.8%
CSCCC(NC(=O)OC(C)(C)C)C(=O)Oc1ccc2c(=O)c(-c3ccc4c(c3)OCCO4)coc2c1 (stereo not given)	gsp antagonist inconclusive, Akt phos inh -85%
Cc1c(CNC2CCC(C)CC2)c(C(=O)O)c(C)n1Cc1ccc(Cl)cc1 (stereo not given)	none (no result: gsp agonist, gsp antagonist, Akt phos inh)
Cc1cc(N2C(=O)C(O)=C(C(=O)c3cc4ccccc4o3)C2c2ccc(Br)cc2)no1 (stereo not given)	gsp agonist 3.5µM, RXFP1 agonist 22µM
CN(C(=O)c1ccc2c(c1)OCCO2)c1c(N)n(Cc2ccccc2)c(=O)[nH]c1=O	none
CCN(CC)S(=O)(=O)c1cccc(-c2nnc(SCc3nnc(-c4ccccc4)o3)n2C)c1	Akt phos inh -99%
O=C(COc1cccc(Cl)c1)N1CCC(c2nc3ccccc3s2)CC1	none (no result: gsp agonist, gsp antagonist, Akt phos inh)
CC1CCN(S(=O)(=O)c2ccc(Oc3ccc([N+](=O)[O-])cc3)cc2)CC1	Akt phos inh -81%
Cc1cc(C)c(Cn2c3ccccc3c3cnn(CC(=O)NCC(C)c4ccccc4)c(=O)c32)c(C)c1 (stereo not given)	none (no result: gsp agonist, gsp antagonist, Akt phos inh)
CCN(CC)CCCN(C(=O)c1ccco1)c1nc(-c2ccc(Cl)cc2)cs1	RXFP1 antag -96
